Inconclusive results are not listed. Calls of active or inactive are those of the source. The call rests on the fitted dose curve; in most records, active means well fitted inhibition curve with a large enough effect; inconclusive means small, poorly fitted or top-dose-only effect; inactive means flat fitted curve, though single readings scatter.

Common to all, as to experiment: qHTS profiling for inhibitors of Plasmodium falciparum proliferation (AID 504749); further: nearly all actives have a fitted effect of over 60% in size
What all share (conditions): P. falciparum in erythrocytes, SYBR Green DNA, 72 h; series mostly up to 28.7 µM
A general note: qHTS replaces the single test concentration by a dilution series.

For one assay, the system named is PC26. The essentials: (§1)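 In a 72 h erythrocytic culture (37 C, humidified, 5% CO2) at 2.5% hematocrit and 0.3% starting parasitemia, compounds were tested; SYBR Green I in detergent lysis buffer stained parasite DNA overnight.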
The next assay relates to PC49. The gist of the method:
as §1

Another assay concerns SC27B. The essentials:
as §1

The subject of the next assay is TAB109. The gist of the method: as §1
Another assay concerns TAB113. The essentials: as §1
A further assay relates to TAB165. The gist of the method:
as §1

The next assay deals with W2. The essentials:
as §1
Potency means the concentration at half of the fitted maximal effect.

Take `COC1=CC=C2[C@H]3Cc4ccc(OC)c5c4[C@@]2(CCN3C)[C@H]1O5`: the Potency entry in the assay with PC26, with PC49, in the assay with SC27B, in the assay on TAB109, in the assay with TAB113 and with TAB165 was “inactive” each time.
`CNC(=O)OCC[N+](C)(C)C`: the Potency result in the assay on PC26, in the assay on PC49, in the assay with SC27B, in the assay with TAB109, with TAB113 and in the assay on TAB165 was “inactive” in each case. Moreover, the Potency result with W2 was “inactive”.
Regarding `Cc1sc2ccccc2c1CC1=NCCN1`, the Potency entry in the assay with PC26, in the assay with PC49, in the assay with SC27B, in the assay with TAB109, in the assay with TAB113 and with TAB165 was “inactive” in each case.
As to `ClCC1CO1` (configuration not stated), the Potency result with PC26, in the assay with PC49, with SC27B, in the assay with TAB109, in the assay on TAB113 and in the assay on TAB165 was “inactive” throughout. Also, the Potency entry in the assay on W2 is “inactive”.
`[O]=[Cr](=[O])([OH])[O][Cr](=[O])(=[O])[OH]`: the Potency result in the assay with PC26, with PC49, with SC27B, in the assay with TAB109, in the assay with TAB113 and in the assay on TAB165 was “inactive” each time. Further, in the assay with W2, the Potency entry is “inactive”.
Take `c1csc(C2(N3CCCCC3)CCCCC2)c1`: the Potency result with PC26, with PC49, in the assay on SC27B, in the assay with TAB109, in the assay with TAB113 and in the assay with TAB165 was “inactive” in each case. The Potency in the assay on W2 was 9.53 µM (active).
For the molecule `c1ccc2sc(SNC3CCCCC3)nc2c1`, the Potency entry with PC26, with PC49, in the assay on SC27B, in the assay on TAB109, in the assay on TAB113 and with TAB165 was “inactive” in each case.
On to `CCCCCCCCCC(=O)O[C@H]1CC[C@H]2[C@@H]3CCC4=CC(=O)CC[C@]4(C)[C@H]3CC[C@]12C`, for which the Potency result with PC26, in the assay with PC49, with SC27B, in the assay with TAB109, in the assay on TAB113 and with TAB165 was “inactive” throughout.
On to `O=CC=O`, for which the Potency result in the assay on PC26, with PC49, in the assay on SC27B, in the assay with TAB109, in the assay with TAB113 and with TAB165 was “inactive” throughout. In addition, in the assay on W2, the Potency result is “inactive”.
Consider `CCC1(CC)C(=O)NC(=O)N(C)C1=O`, for which the Potency entry in the assay with PC26, in the assay on PC49, with SC27B, with TAB109, in the assay with TAB113 and with TAB165 was “inactive” each time.
In the case of `CC[N+](C)(CC)CCOC(=O)C(O)(c1ccccc1)c1ccccc1`, the Potency entry in the assay with PC26, in the assay on PC49, with SC27B, in the assay on TAB109, in the assay on TAB113 and with TAB165 was “inactive” each time. Moreover, in the assay with W2, the Potency result is “inactive”.

For the origin of these results see PubChem BioAssay (NCATS).
